Screening results as filed in PubChem.
Mtb FBA inh – Mtb FBA enzyme inhibitors, primary screen, biochemical, fluorescence, strain H37Rv | 360,000 compounds, 2.3% hits | inhibition, % at 1 µM | purified M. tuberculosis FBA, fluorescence read-out | AID 588726, 2011; in the data active means inhibition above about 27%
Target sequence (P9WQA3 whole entry, looked up): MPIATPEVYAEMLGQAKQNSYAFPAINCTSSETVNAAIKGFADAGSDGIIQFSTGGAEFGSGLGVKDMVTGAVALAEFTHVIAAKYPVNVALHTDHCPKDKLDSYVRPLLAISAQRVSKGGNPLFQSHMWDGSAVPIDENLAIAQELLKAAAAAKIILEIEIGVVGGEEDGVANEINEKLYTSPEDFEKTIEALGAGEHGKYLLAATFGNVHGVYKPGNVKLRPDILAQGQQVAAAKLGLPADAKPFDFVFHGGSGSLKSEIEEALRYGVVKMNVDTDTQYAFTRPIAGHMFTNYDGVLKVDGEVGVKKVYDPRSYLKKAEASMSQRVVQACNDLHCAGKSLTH
CCHF vOTU inh – CCHFV vOTU protease inhibitors, primary screen, biochemical, Pep-AMC substrate, fluorescence | Crimean-Congo hemorrhagic fever virus L polyprotein viral ovarian tumor (vOTU) protease … | 370,000 compounds, 0.55% hits | AID 651958, 2012 | inhibition, % at 11.5 µM
DUSP3 inh – VHR1 phosphatase inhibitors, primary screen, biochemical, absorbance, uHTS. 290,000 compounds, 0.52% hits. inhibition, % at 13.3 µM. recombinant VHR phosphatase, pNPP absorbance; in the data active means inhibition above about 50%
Target sequence (P51452 whole entry, looked up): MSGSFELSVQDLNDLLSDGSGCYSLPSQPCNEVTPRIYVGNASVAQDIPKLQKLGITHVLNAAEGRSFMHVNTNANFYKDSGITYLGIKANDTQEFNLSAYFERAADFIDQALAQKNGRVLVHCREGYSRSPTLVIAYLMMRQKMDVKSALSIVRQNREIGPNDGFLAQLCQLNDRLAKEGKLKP
SARS 3CLpro inh – SARS-CoV 3CLpro protease inhibitors, primary screen, biochemical, quenched FRET | AID 1706, 2009 | 290,000 compounds, 0.14% hits | inhibition, % at 6 µM | recombinant SARS-CoV 3CLpro, quenched FRET peptide cleavage | Replicase polyprotein 1ab (Severe acute respiratory syndrome coronavirus), P0C6X7; in the data active means inhibition above about 12%
RecA intein inh – Mtb RecA intein splicing inhibitors, primary screen, biochemical, fluorescence, HTS; cell-free RecA intein splicing; inhibition, % (test concentration not listed); 290,000 compounds, 0.75% hits; in the data active means inhibition above about 30%
GDH-TPI counter – GDH-TPI coupling enzyme inhibitors, primary screen, artefact control for M. tuberculosis FBA inhibitor project, biochemical, absorbance, full deck. AID 588335, 2011. GDH-TPI coupled enzyme counterscreen, NADH absorbance. 360,000 compounds, 1.2% hits. inhibition, % at 4.8 µM
Numbers stand for hits; . = inactive; / = no result given; + = active, no number. Sampled rows, rich in hits. Any-hit rate of the full collection: about 4.7%. Unless noted, no stated cut-off is given here; in the data, active means inhibition above about 30%; inactive means the rest.

SMILES	Mtb FBA inh	CCHF vOTU inh	DUSP3 inh	SARS 3CLpro inh	RecA intein inh	GDH-TPI counter
O=C(Nc1ccc2c(c1)OCCO2)C1c2ccccc2OCC(=O)N1Cc1ccccc1 (stereo unspecified)	/	.	/	/	/	/
COc1ccc(CC(NC(C)=O)C(=O)NC2CCN(C(=O)c3cccc(Cl)c3)CC2)cc1OC (stereo unspecified)	.	.	53	.	.	.
Cc1cc(OCC(=O)NCCc2ccc(Cl)cc2)c2c(C)cc(=O)oc2c1	.	.	.	.	.	.
COc1cc(/C=N/NC(=S)Nc2cccc(S(=O)(=O)N(C)C)c2)ccc1O	.	.	.	.	.	45
COc1cc(NC(=O)COc2cc3oc(=O)cc(C)c3cc2Cl)cc(OC)c1OC	.	.	.	.	.	.
O=c1c2ccccc2sc2ccccc12	.	.	/	/	/	.
NC(=O)C(C(=O)/C=C/c1ccc(Cl)cc1)=C1SCCS1	.	.	.	.	/	44
O=C(N/N=C/c1cccc(O)c1)c1cc(-c2ccc3c(c2)OCO3)n[nH]1	.	.	.	.	.	.
O=C1Nc2ccccc2/C1=N/N=C/c1ccc(-c2ccc([N+](=O)[O-])cc2)o1	.	.	54	.	.	.
O=C1c2ccc(-c3nc4ccccc4o3)cc2C(=O)N1Cc1ccccc1	.	.	/	.	/	.
Cc1ccc2c(c1)[nH]c1c(=O)n(CCCN3CCOCC3)cnc12	.	.	.	.	.	.
NS(=O)(=O)c1ccc(OCCCN2CCC(C(O)(c3ccccc3)c3ccccc3)CC2)cc1	/	.	/	/	/	/
CCOC(=O)c1cc(C(=O)OCC)c2ccccn2c1=O	+	.	.	.	.	.
COc1ccc(/C(N)=N/OC(=O)/C=C/c2ccccc2)cc1	.	.	.	.	.	.
O=S(=O)(NNc1ccc(F)cc1F)c1cccc(Cl)c1	.	.	.	.	.	.
COc1ccc(-c2cc(C(F)(F)F)nc(SCC(=O)N(C)Cc3cn(C)nc3C)n2)cc1OC	.	.	.	.	.	41
COc1ccc(C2C3=C(CC(C)(C)CC3=O)Oc3ncn(Cc4ccccc4)c(=N)c32)cc1 (stereo unspecified)	.	.	55.3	.	.	.
CCOC(=O)c1nnc(-c2cccs2)nc1Oc1ccc(Cl)cc1	.	.	.	.	38	.
COCCNC(=O)c1c(N)n(CCCn2ccnc2)c2nc3ccccc3nc12	131.6	.	.	.	.	.
COc1cccc(NC(=O)c2cc(Cl)nnc2Cl)c1	.	.	.	.	.	.
c1ccc2c(c1)Nc1cc3ccccc3cc1O2	.	.	/	/	/	.
C(=N\n1cnnc1)/c1cccn1-c1ccccc1	.	.	.	.	.	32
O=C(NN=Cc1ccc(F)c(F)c1)c1ccc(NS(=O)(=O)c2cccs2)cc1	.	.	/	/	/	45.8
COCCNC(=O)Cc1c(C)c2cc3c(cc2oc1=O)OC(C)(C)CC3	165	.	.	.	.	.
CCOC(=O)[C@]12CCCC=C1N(Cc1ccc(OC)cc1)C(=O)[C@@H]2CC(=O)NCC12CC3CC(CC(C3)C1)C2	/	.	/	/	/	/
SMILES	Mtb FBA inh	CCHF vOTU inh	DUSP3 inh	SARS 3CLpro inh	RecA intein inh	GDH-TPI counter
COC(=O)C1=C(O)/C(=C/c2ccc(OCC(=O)Nc3ccc(OC)cc3)cc2)N=C1C	.	.	/	/	/	34
CCc1nc2ccc(C(=O)N3CCCCC3)cn2c1N(C)CCCc1ccccc1	.	.	/	/	/	.
CN(Cc1ccccc1)C(=O)c1cccc(NC(=O)Cc2ccc(NC(=O)C3CCCN(S(=O)(=O)c4cccc([N+](=O)[O-])c4)C3)cc2)c1 (stereo unspecified)	/	.	/	/	/	/
Cc1ccc(S(=O)(=O)N2CCCC2C(=O)N2CCN(c3ccccc3)CC2)cc1C (stereo unspecified)	/	.	/	/	/	/
CC(C)N1CC(C(=O)Nc2cccc([N+](=O)[O-])c2)CC1=O (stereo unspecified)	.	.	55.7	.	.	.
CCOC(=O)c1cccc(C(=O)OCC)n1	.	.	.	.	.	.
Cc1cccn2c(=O)c3cc(C#N)c(=NC(=O)c4ccccc4)n(Cc4ccco4)c3nc12	182.4	.	/	/	.	.
O=C(Nc1ccc(Cl)c(Cl)c1)C1CCCCC1	.	.	/	/	/	.
O=S(=O)(Nc1ccc(-c2nc3cccnc3s2)cc1)c1cccs1	+	.	.	.	.	.
Cc1noc(NS(=O)(=O)c2ccc(NC(=O)c3cnc4scc(C)n4c3=O)cc2)c1C	.	.	.	.	.	49
CC1(C(=O)Nc2ccc3c(c2)OCCO3)CN(S(C)(=O)=O)CC(=O)N1CCc1c[nH]c2ccccc12 (stereo unspecified)	/	.	/	/	/	/
CC[C@@]1(O)C(=O)OCc2c1cc1n(c2=O)Cc2cc3c(CN(C)C)c(O)ccc3nc2-1	.	.	/	/	.	34
COc1ccc(C2C(C#N)=C(N)Oc3c2c(C)nn3-c2ccccc2)cc1Cn1nc(C)c([N+](=O)[O-])c1C (stereo unspecified)	.	.	.	.	54	.
COCCn1c(=N)c(C(=O)NCc2ccco2)cc2c(=O)n3cc(C)ccc3nc21	149	.	.	.	.	.
Cc1cc(-c2nc3cccnc3s2)ccc1NS(=O)(=O)c1ccc2c(c1)OCCO2	+	.	.	.	.	.
COc1ccc(Cl)cc1NC(=O)CCn1cnc2ccccc2c1=O	49	.	.	.	.	.
Cc1cc(=O)oc2cc(NC(=O)CCCC(=O)O)ccc12	+	.	.	.	.	.
CC(C)Cn1c(-c2ccccc2)nc(=S)c2c1CCCC2	.	.	.	.	.	34
CS(=O)(=O)Nc1ccc(C(=O)Nc2ccc(S(=O)(=O)Nc3nccs3)cc2)cc1	.	.	.	.	.	.
C/C(=N\NC(=O)c1ccc(NS(=O)(=O)c2cccs2)cc1)c1ccc(O)cc1O	.	.	.	.	.	68
CCn1c(=O)n(CC(=O)N2CCC(C)CC2)c(=O)c2ccccc21	/	.	/	/	/	/
COc1cccc2sc(Nc3nc(-c4ccncc4)cs3)nc12	.	.	.	.	.	38
Cc1nnc(C)n1/N=C/c1ccc(-c2ccccc2Cl)o1	.	.	.	.	.	45.5
CCOC(=O)N1CCN(C(=O)C[C@H]2C[C@@]3(C(=O)OC)C(=C[C@H](COCc4ccccc4)O[C@@H]3C)N(CCC3=CCCCC3)C2=O)CC1	/	.	/	/	/	/
COCCSc1nnc(-c2cccnc2)n1Cc1ccccc1	/	.	/	/	/	/
C=C1C(=O)OC2CC(C)C3C=CC(=O)C3(C)C(O)C12 (stereo unspecified)	.	/	/	/	/	.
